From PubChem
In the library only some 2.4% were active in any assay of this set; here they are far more common.
D2 PAM-1 – positively modulates the human D2 dopamine receptor allosterically. HEK293 T-REx D2, calcium flux, EC20 dopamine potentiation. actives 0.34% (n = 340,000). P14416. potentiation, % at 10 µM;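 active means potentiation over 3 SD above the plate norm, cut at about 30% in these data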
Target sequence (P14416 whole entry, looked up): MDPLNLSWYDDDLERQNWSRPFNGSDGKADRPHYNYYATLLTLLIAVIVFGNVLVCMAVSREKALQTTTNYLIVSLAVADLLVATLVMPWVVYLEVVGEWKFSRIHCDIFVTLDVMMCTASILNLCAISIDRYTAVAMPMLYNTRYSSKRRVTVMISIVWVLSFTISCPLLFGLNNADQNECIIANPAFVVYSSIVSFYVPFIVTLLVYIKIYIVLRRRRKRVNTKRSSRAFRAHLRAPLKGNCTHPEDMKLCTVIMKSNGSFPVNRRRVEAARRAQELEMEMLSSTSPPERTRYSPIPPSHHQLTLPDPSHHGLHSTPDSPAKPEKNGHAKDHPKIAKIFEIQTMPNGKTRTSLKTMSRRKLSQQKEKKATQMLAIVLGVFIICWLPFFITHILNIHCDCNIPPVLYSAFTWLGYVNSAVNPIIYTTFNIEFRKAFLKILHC
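Using a no-wash calcium dye in inducible, force-coupled HEK293 Trex cells expressing D2, we tracked fluorescence each second for 180 s after compound, then for 180 s after EC20 dopamine to detect augmented signalling.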
D2 antag – antagonists of human D2 dopamine receptor. actives 2% (n = 340,000). P14416. inhibition, % at 10 µM. AID 485344. HEK293 TREx D2 cells, calcium flux, dopamine EC80; in the data active means inhibition above about 30%; inactive means below that, where a call was filed
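Antagonism is scored as inhibition of an EC80 dopamine-evoked calcium signal in a force-coupled, tetracycline-inducible HEK293 T-REx D2 line, with compound present 180 s before agonist.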
D2 ag-1 – activates the human D2 dopamine receptor. P14416. DiscoveRx PathHunter D2 beta-arrestin, luminescence, 90 min; 100% = 57 uM dopamine signal. activation, % (no concentration beside the values). actives 0.084% (n = 360,000); in the data active means activation above about 40%
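Agonist mode: compounds alone added to overnight-plated D2 PathHunter cells for 90 min at 37 C, with 57 uM final dopamine (EC100) defining full response. Beta-arrestin recruitment detected by chemiluminescent reagent, read after 1 h at ambient temperature.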
D2 PAM-2 – human D2 receptor positive allosteric modulation | P14416 | DiscoveRx D2 beta-arrestin cells, luminescence, 90 min; 100% = 57 uM dopamine signal | potentiation, % (test concentration not listed) | actives 0.23% (n = 360,000) | AID 624464; in the data active means potentiation above about 50%
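PathHunter D2 cells, attached overnight at 37 deg C, received compound in DMSO plus dopamine at EC20 (50 nM final) for 90 min at 37 deg C. Beta-arrestin recruitment was read as luminescence after 1 h with detection reagent at ambient temperature.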
D2 ag-2 – agonists of human D2 dopamine receptor; activation, % at 2 µM; HEK293 T-REx D2 cells, calcium flux agonist mode; actives 0.53% (n = 340,000); P14416;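 active means activation over 3 SD above normal in the single-dose calcium agonist read, cut at about 30% in these data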
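Agonism scored from kinetic calcium signal (1 read/sec, 180 s) following compound pin transfer, after a 10 s baseline. Cells: HEK293 Trex line expressing inducible D2 receptor coupled to calcium, dye-loaded after overnight culture at 30 C.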
Hits are given with their value; n = inactive; x = no result shown.

SMILES	D2 PAM-1	D2 antag	D2 ag-1	D2 PAM-2	D2 ag-2
CC(C)OCc1cc(CN2CCN(c3ccccc3)CC2)c(O)c2ncccc12	n	x	x	x	n
CN1CCN(Cc2nc(N)nc(Nc3ccc4c(c3)OCCO4)n2)CC1	n	n	n	n	n
Cc1ccccc1OC(=O)CSc1nnc(-c2ccc(F)cc2)o1	n	x	x	x	n
CCOCCCNCc1ccc(OC)c(OC)c1	n	36	n	n	n
CC(C)c1ccc(NC(=O)CCNS(=O)(=O)c2ccc3c(c2)oc(=O)n3C)cc1	x	x	x	x	n
O=C1CSC(=S)N1/N=C/c1cc(Br)c(O)c(Br)c1	n	n	n	n	84.6
Cc1cccc(N(CC(=O)NC2CCCC2)C(=O)CS(=O)CC(=O)Nc2ccc3c(c2)OCO3)c1 (stereo not drawn)	n	31.7	n	n	n
CCNc1ccc(Br)cc(C(=O)/C=C/c2c(Cl)cccc2Cl)c1=O	48	n	n	n	n
CCOC(=O)C1=NOC(CNC(=O)c2c(-c3ccccc3Cl)noc2C)C1 (stereo not drawn)	n	n	n	n	n
CC(C)CNc1ncnc2c1sc1nc(N3CCOCC3)c3c(c12)CC(C)(C)OC3	n	33	n	n	n
CN(C)CCC=C1c2ccccc2C=Cc2ccccc21	n	49	n	n	n
C[C@@H]1CC2OC(=O)[C@@]3(C)C(=O)CC[C@@](C)(C23)[C@@]1(O)CCc1ccoc1 (stereo partly drawn)	n	30.1	n	n	n
Cc1ccc(-n2c(=O)c3c4c(sc3n(CC(=O)Nc3cccc(Cl)c3)c2=O)CCCCC4)cc1C	n	x	x	x	n
Cc1ccc(OCCCCN2CCc3ccccc3C2)c(C)c1	n	76	n	n	n
COc1ccccc1C1CCN(Cc2ccc3ccccc3c2)CC1	n	85	n	n	n
COc1c2ccc(C(=O)NCc3cc(C(F)(F)F)cc(C(F)(F)F)c3)cc2nn1C	n	41	n	n	n
COc1ccc(CC(=O)NNC(=O)c2ccc(NC(C)=O)cc2)cc1	n	n	n	n	n
O=C(NNC(=O)c1ccc(NC(=O)c2ccccc2)cc1)c1ccc(F)cc1	n	n	n	n	n
Cc1cc(C)c(S(=O)(=O)N/N=C/c2ccc3c(c2)OCO3)c(C)c1	n	74	n	n	n
Cc1ccc(-n2ncc3c(=O)[nH]c(SCC(=O)NCC4CCCO4)nc32)cc1 (stereo not drawn)	x	x	n	n	x
COc1ccc(-c2noc(CN(C)S(=O)(=O)c3ccc(Cl)cc3)n2)cc1OC	45.5	n	n	n	n
Cc1cn2c(=O)cc(COC(=O)c3ccc(NC(=O)c4ccc(F)cc4)cc3)nc2s1	n	x	x	x	n
Cc1ccc(C(=O)Nc2c(C)cc(-c3ccccc3)oc2=O)cc1	n	31	n	n	n
Cc1ccc2cc3cc(C(=O)Nc4ccc(F)cc4Cl)oc3nc2c1	n	x	x	x	n
Fc1ccc(N2CCN(c3ncnc4[nH]ncc34)CC2)cc1	n	x	x	x	n
SMILES	D2 PAM-1	D2 antag	D2 ag-1	D2 PAM-2	D2 ag-2
CCN(CC)S(=O)(=O)c1cccc(C(=O)Nc2ccccc2C(=O)Nc2ccc(OC)cc2)c1	x	x	x	x	n
CCc1ccc(C(C)NC(=S)NC2CCCCC2)cc1 (stereo not drawn)	n	48	n	n	n
O=C(c1cnn2cccnc12)N1CCN(Cc2ccc3c(c2)OCO3)CC1	n	n	n	n	n
Cc1ccc(Cc2cnc(NC(=O)c3ccc4c(c3)CC(c3ccccc3)OC4=O)s2)cc1 (stereo not drawn)	n	x	x	x	n
CC(=O)N(c1ccccc1)c1nc(C)cc(C)c1C#N	n	35	n	n	n
CC1CCCN(CCCNS(=O)(=O)c2cc(Br)cc3c2N(C(=O)C2CC2)CC3)C1 (stereo not drawn)	x	x	n	n	x
Cc1nnnn1CC(=O)Nc1ccccc1[N+](=O)[O-]	n	36	n	n	n
O=C1CCCN2N=C(SCC(=O)N3N=C(c4ccc(Br)cc4)CC3c3ccc(F)cc3)SC2=N1 (stereo not drawn)	n	n	n	n	n
CSC1=C(C#N)C(c2ccccc2)C(C(C)=O)=C(C)N1 (stereo not drawn)	n	n	n	n	n
CC(C(=O)Nc1cc(Cl)cc(Cl)c1)N1CCCC1 (stereo not drawn)	n	89	n	n	n
Cn1cccc1-c1cc(C(=O)N/N=C/c2ccccc2Cl)[nH]n1	n	87.6	n	n	n
CCN1CCN(c2nc(N(C)c3ccccc3)nc(N)c2[N+](=O)[O-])CC1	n	49	n	n	n
